In PubChem BioAssay AID1159580 (chemical genetic matrix, 2015):
Screen size: about 5,500 compounds; about 2,000 (36%) were called active. Inconclusive results (about 18%) are left out. No stated cut-off is given here; in the data, active means normalized growth mostly below about 0.91 (no sharp cut-off); inconclusive means no clear call, values can overlap the other calls; inactive means mostly above about 0.92. The list shows a part of the results.

Assay: chemical genetic growth profiling, strain panel (AID 1159580);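 further: tested at 20 µM; growth read once vehicle control cultures reached saturation at 30 °C; 1 = growth at the plate median or of vehicle wells; lower values mean less growth of the strain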
Details: growth OD

Measured: normalized growth

NS(=O)(=O)c1cc2c(cc1Cl)NC(C(Cl)Cl)NS2(=O)=O (stereo not drawn)
inactive: S. cerevisiae deletion strains, locus YKL009W, strain mrt4, hits give low values 1.02 | S. cerevisiae deletion strains, locus YKL068W, hits give low values 1 | S. cerevisiae deletion strains, locus YKL085W, strain MDH1 (second series), hits give low values 1.01 | S. cerevisiae deletion strains, locus YKL085W, strain MDH1, hits give low values 1.01 | S. cerevisiae deletion strains, locus YKL160W, strain elf1, hits give low values 1 | S. cerevisiae deletion strains, locus YKL190W, strain CNB1, hits give low values 1.02 | S. cerevisiae deletion strains, locus YKR001C, strain vps1, hits give low values 1.03 | S. cerevisiae deletion strains, locus YKR026C, strain gcn3, hits give low values 0.99 | S. cerevisiae deletion strains, locus YKR091W, strain srl3, hits give low values 0.97 | S. cerevisiae deletion strains, locus YLL001W, strain dnm1, hits give low values 1.01 | S. cerevisiae deletion strains, locus YLL026W, hits give low values 0.991 | S. cerevisiae deletion strains, locus YLL041C, strain sdh2, hits give low values 0.988 | S. cerevisiae deletion strains, locus YLR027C, strain aat2, hits give low values 0.985 | S. cerevisiae deletion strains, locus YLR039C, strain RIC1, hits give low values 1.06 | S. cerevisiae deletion strains, locus YLR058C, strain SHM2, hits give low values 1.02 | S. cerevisiae deletion strains, locus YLR102C, strain apc9, hits give low values 1.01 | S. cerevisiae deletion strains, locus YLR113W, strain HOG1, hits give low values 0.996 | S. cerevisiae deletion strains, locus YLR221C, strain rsa3, hits give low values 0.949 | S. cerevisiae deletion strains, locus YLR258W, strain gsy2, hits give low values 0.977 | S. cerevisiae deletion strains, locus YLR262C, strain YPT6 (second series), hits give low values 0.999 | S. cerevisiae deletion strains, locus YLR262C, strain YPT6, hits give low values 1.05 | S. cerevisiae deletion strains, locus YLR268W, strain sec22, hits give low values 1.04 | S. cerevisiae deletion strains, locus YLR320W, strain mms22, hits give low values 0.972 | S. cerevisiae deletion strains, locus YLR330W, strain CHS5, hits give low values 1 | S. cerevisiae deletion strains, locus YLR342W, strain FKS1 (second series), hits give low values 1.02 | S. cerevisiae deletion strains, locus YLR342W, strain FKS1, hits give low values 0.993 | S. cerevisiae deletion strains, locus YLR357W, strain rsc2, hits give low values 0.956 | S. cerevisiae deletion strains, locus YLR370C, strain arc18, hits give low values 0.985 | S. cerevisiae deletion strains, locus YLR371W, strain rom2, hits give low values 1.02 | S. cerevisiae deletion strains, locus YLR384C, strain iki3, hits give low values 0.973 | S. cerevisiae deletion strains, locus YLR418C, strain cdc73, hits give low values 1.05 | S. cerevisiae deletion strains, locus YML016C, strain PPZ1, hits give low values 1 | S. cerevisiae deletion strains, locus YML032C, strain rad52, hits give low values 1.02 | S. cerevisiae deletion strains, locus YML120C, strain ndi1, hits give low values 0.986 | S. cerevisiae deletion strains, locus YML124C, strain tub3, hits give low values 1.02 | S. cerevisiae deletion strains, locus YMR058W, strain fet3, hits give low values 0.982 | S. cerevisiae deletion strains, locus YMR078C, strain ctf18, hits give low values 1.02 | S. cerevisiae deletion strains, locus YMR125W, strain sto1, hits give low values 0.966 | S. cerevisiae deletion strains, locus YMR129W, hits give low values 0.97 | S. cerevisiae deletion strains, locus YMR205C, strain PFK2, hits give low values 0.994 | S. cerevisiae deletion strains, locus YMR223W, strain ubp8, hits give low values 1.01 | S. cerevisiae deletion strains, locus YMR231W, strain pep5, hits give low values 0.971 | S. cerevisiae deletion strains, locus YMR263W, strain SAP30, hits give low values 1.01 | S. cerevisiae deletion strains, locus YMR307W, strain GAS1, hits give low values 1 | S. cerevisiae deletion strains, locus YNL067W, strain RPL9B, hits give low values 1.01 | S. cerevisiae deletion strains, locus YNL071W, strain lat1, hits give low values 0.981 | S. cerevisiae deletion strains, locus YNL183C, strain NPR1, hits give low values 0.943 | S. cerevisiae deletion strains, locus YNL209W, strain ssb2, hits give low values 0.997 | S. cerevisiae deletion strains, locus YNL233W, strain BNI4, hits give low values 1.01 | S. cerevisiae deletion strains, locus YNL248C, strain rpa49, hits give low values 0.935 | S. cerevisiae deletion strains, locus YNL250W, strain rad50, hits give low values 1.02 | S. cerevisiae deletion strains, locus YNL271C, strain bni1, hits give low values 1.01 | S. cerevisiae deletion strains, locus YNL298W, strain CLA4, hits give low values 1.01 | S. cerevisiae deletion strains, locus YNL307C, strain MCK1, hits give low values 1.03 | S. cerevisiae deletion strains, locus YNL322C, strain KRE1 (second series), hits give low values 0.968 | S. cerevisiae deletion strains, locus YNR049C, strain mso1, hits give low values 0.971 | S. cerevisiae deletion strains, locus YNR052C, strain pop2, hits give low values 1.01 | S. cerevisiae deletion strains, locus YOL006C, strain TOP1, hits give low values 1.02 | S. cerevisiae deletion strains, locus YOL012C, strain htz1 0.822 | S. cerevisiae deletion strains, locus YOL147C, strain pex11, hits give low values 1.01 | S. cerevisiae deletion strains, locus YOR001W, strain rrp6, hits give low values 0.978 | S. cerevisiae deletion strains, locus YOR061W, strain CKA2, hits give low values 1 | S. cerevisiae deletion strains, locus YOR069W, strain VPS5, hits give low values 1.01 | S. cerevisiae deletion strains, locus YOR070C, strain gyp1, hits give low values 0.983 | S. cerevisiae deletion strains, locus YOR080W, strain dia2, hits give low values 0.984 | S. cerevisiae deletion strains, locus YOR083W, strain WHI5, hits give low values 0.982 | S. cerevisiae deletion strains, locus YOR106W, strain vam3, hits give low values 1.01 | S. cerevisiae deletion strains, locus YOR136W, strain idh2, hits give low values 1.01 | S. cerevisiae deletion strains, locus YOR144C, strain elg1, hits give low values 1 | S. cerevisiae deletion strains, locus YOR184W, strain ser1, hits give low values 1.02 | S. cerevisiae deletion strains, locus YOR231W, strain MKK1, hits give low values 0.98 | S. cerevisiae deletion strains, locus YOR265W, strain rbl2, hits give low values 0.981 | S. cerevisiae deletion strains, locus YOR270C, strain vph1, hits give low values 0.967 | S. cerevisiae deletion strains, locus YOR290C, strain snf2, hits give low values 0.945 | S. cerevisiae deletion strains, locus YOR316C, strain cot1, hits give low values 1.01 | S. cerevisiae deletion strains, locus YPL051W, strain arl3, hits give low values 0.991 | S. cerevisiae deletion strains, locus YPL055C, strain LGE1, hits give low values 1.02 | S. cerevisiae deletion strains, locus YPL078C, strain atp4, hits give low values 1 | S. cerevisiae deletion strains, locus YPL106C, strain sse1, hits give low values 0.96 | S. cerevisiae deletion strains, locus YPL240C, strain hsp82, hits give low values 0.983 | S. cerevisiae deletion strains, locus YPL241C, strain CIN2, hits give low values 1.01 | S. cerevisiae deletion strains, locus YPL256C, strain CLN2, hits give low values 0.969 | S. cerevisiae deletion strains, locus YPR119W, strain clb2, hits give low values 1 | S. cerevisiae deletion strains, locus YPR141C, strain kar3, hits give low values 1.02 | S. cerevisiae deletion strains, locus YPR163C, strain tif3, hits give low values 1.02 | S. cerevisiae deletion strains, locus YPR167C, strain met16, hits give low values 1.01 | S. cerevisiae deletion strains, strain wtn01, hits give low values 1.03 | S. cerevisiae strains, strain wild type, hits give low values 1
